PubChem BioAssay (NCI)
Values joined by “and” are separate entries in the source; they are usually repeats but may differ in a detail not shown here. Equal entries are not always repeated. The panel holds about 83,000 compounds, 20% with a hit somewhere; the sample as a whole holds those more often.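 Method: cells in 96-well plates; compound added at one concentration; 48 h incubation; percent growth measured; values under 10 scored active.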 Active and inactive are the calls of the source.

Tested on: HL-60(TB) leukemia
Test: NCI-60 one-dose screen, 48 h (100 = growth as untreated, 0 = no growth, -100 = all killed)
Settings: 10 µM unless noted

Structure (SMILES) | growth
Nc1ccc(N=Nc2ccc(O)cc2)c(N)n1 | 37% (inactive)
COc1ccc(/C=C2/SC(=S)NC2=O)c(OC)c1OC | 83.8% (inactive)
COc1ccc(-c2noc(N)c2-c2cc(OC)c3c(c2)OCO3)cc1 | -29.4% (active)
CN1CCC(CN2c3ccccc3Sc3ccccc32)C1 (stereo not given) | 63.9% (inactive)
COc1cc2nc(Cl)nc(Nc3cccc(C(=O)/C=C/c4ccc(Br)cc4)c3)c2cc1OC | 77.8% (inactive)
CCOc1nc(-c2ccccc2)cc2c(O)c(C(=O)O)[nH]c(=O)c12 | 120% (inactive)
COC(=O)[C@H]1[C@H]2C[C@@H]3c4[nH]c5cc(OC)ccc5c4CCN3C[C@H]2C[C@@H](OC(=O)/C=C/c2cc(OC)c(OC)c(OC)c2)[C@@H]1OC | -40.1% (active)
COc1ccccc1C(C)=O | 105% (inactive) and 102% (inactive)
O=C1NC(c2ccc(F)cc2)N=C2C(c3ccccc3)=NOC12 (stereo not given) | 101% (inactive)
CC1(/C=N/NC(N)=S)NC(=O)NC1=O (stereo not given) | 86.8% (inactive)
c1cnc2c(-c3nc4ccc5[nH]ncc5c4c4c3CCCC4)c[nH]c2c1 | 41.5% (inactive)
CC(c1ccccc1)n1ccnc1CO (stereo not given) | 101% (inactive)
Cc1cc(O)c(C(C)C)cc1N | 83.9% (inactive) and 122% (inactive)
COc1ccc(S(=O)(=O)N2CCCCCC2)cc1NC(=O)c1[nH]c(C)c2c1CCCCC2=O | 7.56% (active)
CN(C)CCCOc1ccccc1NC1=C(Cl)C(=O)C(Nc2ccccc2OCCCN(C)C)=C(Cl)C1=O | -33.1% (active)
C=C(c1ccc(C(=O)O)cc1)c1cc2c(cc1C)C(C)(C)CCC2(C)C | 59.3% (inactive) and 74.6% (inactive)
COc1ccc(C(=O)N2NC(=O)/C(=C/c3ccccc3F)N=C2c2ccccc2)cc1 | 93.9% (inactive)
O=C1C(Cl)=C(Nc2ccccn2)C(=O)c2ccccc21 | 72.9% (inactive)
O=C(Nc1ccccc1)Nc1cccc(-n2cc(-c3ccncc3)c(-c3ccc(O)c(Cl)c3)n2)c1 | 37.5% (inactive)
COC(=O)[C@]1(C)CCC[C@]2(C)[C@H]3C[C@H]4C(C(C)C)=C[C@]3(CC[C@H]21)[C@H]1[C@@H]4[C@@H](OCCC#N)CC[C@@H]1OCCC#N | 2.28% (active)

Structure (SMILES) | growth
Oc1cccc(-c2nc3sccn3c2-c2ccncn2)c1 | 99.2% (inactive)
COc1cc(C(=O)/C=C/c2c(C)n([O-])c3ccc(C(F)(F)F)cc3[n+]2=O)cc(OC)c1OC | 69% (inactive)
CCSc1nnc(NC(=O)COc2ccc(Cl)cc2C)s1 | 108% (inactive)
COC(=O)[C@]1(C)CCC[C@]2(C)[C@H]3C[C@H]4C(C(C)C)=C[C@]3(CC[C@H]21)[C@@H]1C(=O)N(CCC#N)C(=O)[C@@H]14 | 44.4% (inactive)
Cc1cs/c(=N\NC(=O)c2cc(-c3cc4ccccc4o3)nn2-c2ccccc2)n1-c1ccccc1 | 109% (inactive)
COc1ccc(NC(=O)c2cccc(-c3cc(=O)c4c(O)c(OC)c(OC)cc4o3)c2)cc1 | 130% (inactive)
O=C(O)c1cn(-c2ccccc2)nc1-c1ccc(O)cc1 | 95.7% (inactive)
CSc1ccc(/C=C2\C=C(CC(=O)NCc3ccc(C(=O)c4ccccc4)cc3)c3cc(F)ccc32)cc1 | -30.3% (active)
Cc1ccc(=O)[nH]n1 | 99.9% (inactive) and 102% (inactive)
CN(C)CCCOc1cccc(NC2=C(Cl)C(=O)C(Nc3cccc(OCCCN(C)C)c3)=C(Cl)C2=O)c1 | -53.2% (active)
O=CC1(C2(C=O)c3ccccc3-c3ccccc32)c2ccccc2-c2ccccc21 | -52.3% (active)
CN1CCN(C(=O)[C@]2(C)CC[C@]3(C)CC[C@]4(C)C(=CC(=O)[C@@H]5[C@@]6(C)CCC(=O)NC(C)(C)[C@@H]6CC[C@]54C)[C@@H]3C2)CC1 | 95.7% (inactive)
O=C1/C(=C/c2ccccc2Br)COc2ccc(O)c(O)c21 | -9.04% (active)
CN1C(=O)C(N=Nc2ccc([N+](=O)[O-])cc2)SC1=S (stereo not given) | -4.43% (active) and -10.4% (active)
CCCCCC(=O)OCC(=O)O[C@@H]1C[C@]2(C(C)C)O[C@@]1(C)[C@@H]1CC[C@@H](C)[C@H]1[C@@H]2OC(=O)/C=C/c1ccccc1 | 78.5% (inactive)
C[C@@H](Oc1cc(C(=O)Nc2ccc(C(=O)N3CCN(C)CC3)cc2)nnc1N)c1c(Cl)ccc(F)c1Cl | 88.3% (inactive)
CCOC(=O)c1sc2ncnc(Nc3ccc(NC(=O)Nc4ccc(Cl)cc4)cc3)c2c1C | 91.4% (inactive)
OC(CC(c1ccccc1)c1cccc2ccccc12)(c1ccccc1)c1ccccc1 (stereo not given) | 99.1% (inactive) and 101% (inactive)
CC1=C(C#N)C(C)(C)C(C#N)=C(C)N1 | 98.6% (inactive)
COc1ccc2c(c1)sc1nc(-c3ccc(N(C)C)cc3)cn12 | 65.4% (inactive)
